Drawing on PubChem BioAssay (NCI), this text covers growth for 9 compounds.

About 83,000 compounds went through this panel and 20% of them were active in at least one assay; those are over-represented in the sample as a whole.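 A percent growth of 40 corresponds to 60% growth inhibition; 0 means no net growth; -100 means all cells died. Active threshold: below 10.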 Unmarked numbers belong to inactive results. The source made the active and inactive calls.

Among the test systems are HCT-15 colon; HT29 colon; SNB-75 CNS; U251 CNS; PC-3 prostate; UACC-62 melanoma; LOX IMVI melanoma; SK-MEL-28 melanoma; SN12C renal; UO-31 renal; ACHN renal; CAKI-1 renal; A498 renal; CCRF-CEM leukemia; MOLT-4 leukemia; SK-MEL-5 melanoma; SK-MEL-2 melanoma; TK-10 renal; SNB-19 CNS; EKVX NSCLC.
Assay in all cases: NCI-60 one-dose screen, 48 h (100 = growth as untreated, 0 = no growth, -100 = all killed)
Settings in all cases: 10 µM unless noted

As to `CCOC(=O)C1=C(C)N2C(=NC3=C(CCCC/C3=C\c3cc(OC)c(OC)c(OC)c3)C2c2cc(OC)c(OC)c(OC)c2)S1` (stereo not drawn), the growth in the assay on HCT-15 colon is 44.8%; with HT29 colon, 66.8%; in the assay with SNB-75 CNS, 89.4%; with U251 CNS it was 67.7%; in the assay with PC-3 prostate, 49.8%; in the assay on UACC-62 melanoma, 39.9%. Further, the growth is 74.1% in the assay on LOX IMVI melanoma; 82.9% with SK-MEL-28 melanoma; 75.2% with SN12C renal; 54.3% in the assay with UO-31 renal; 69.6% with ACHN renal; 65.6% in the assay with CAKI-1 renal. Besides, the figures for the growth with A498 renal, in the assay with CCRF-CEM leukemia and in the assay with MOLT-4 leukemia were 52%, 70.9% and 45.3%, respectively.

For the compound `CC1=CN2C(=NC3=C(CCCC/C3=C\c3ccccc3)C2c2ccccc2)S1` (stereo not drawn), the growth was 94.8% in the assay on HCT-15 colon; 91.7% in the assay with HT29 colon; 82.5% in the assay on SNB-75 CNS; 96.5% in the assay with U251 CNS; 99.2% in the assay on PC-3 prostate; 83.8% in the assay on UACC-62 melanoma. Moreover, the growth was 97.5% in the assay with LOX IMVI melanoma; 107% with SK-MEL-28 melanoma; 96.3% in the assay with SN12C renal; 78.1% in the assay on UO-31 renal; 99.5% in the assay with ACHN renal; 96.3% in the assay with CAKI-1 renal. For the same compound, the results for the growth in the assay with A498 renal and in the assay with MOLT-4 leukemia were 117% and 99.8%, respectively.

Take `COc1nc2c(cc1S(=O)(=O)c1ccccc1)CCc1c-2cnn1-c1ccccc1`: the growth with HCT-15 colon is 59.8%; in the assay with HT29 colon it was 54.7%; in the assay on SNB-75 CNS it was 65.8%; in the assay on PC-3 prostate it was 50.3%; with SK-MEL-5 melanoma, 86.6%; in the assay with UACC-62 melanoma, 69.4%. For the same compound, the growth in the assay with LOX IMVI melanoma was 90%; in the assay on SK-MEL-28 melanoma, 82.9%; in the assay with SK-MEL-2 melanoma it was 83.4%; in the assay with SN12C renal, 77.9%; in the assay on UO-31 renal, -65.3% (active); in the assay with TK-10 renal, 67.9%. In addition, the growth is 71.1% in the assay with ACHN renal; 58.2% in the assay on CAKI-1 renal; 54.6% with A498 renal; 68.6% in the assay with CCRF-CEM leukemia; 54.5% with MOLT-4 leukemia.

Turning to `CN1CCN(c2nc(-c3ccncc3)nc3sc4c(c23)CCCCCC4)CC1`, the growth was 76.5% in the assay with HCT-15 colon; 24.3% in the assay with HT29 colon; 14.5% with SNB-75 CNS; 61.9% in the assay with PC-3 prostate; 86.6% in the assay with UACC-62 melanoma; 64.9% with LOX IMVI melanoma. For the same compound, the growth with SK-MEL-28 melanoma is 83.5%; in the assay on SN12C renal it was 67.8%; with UO-31 renal, 33.7%; in the assay on ACHN renal, 68.3%; with CAKI-1 renal it was 46.7%; in the assay with A498 renal it was 31.7%. In addition, the growth in the assay on CCRF-CEM leukemia was 79.5%; in the assay with MOLT-4 leukemia, 50.9%.

For `CC(C)(C)[Si](C)(C)OC1[C@@H](O[Si](C)(C)C(C)(C)C)[C@@H](CNC(=O)NC(=O)C(F)(F)F)O[C@H]1n1cnc2c(NC(=O)Nc3ccccc3)ncnc21` (stereo partly drawn), the growth was 69.7% in the assay on HCT-15 colon; 21.3% in the assay with HT29 colon; 72.8% in the assay on SNB-75 CNS; 78.6% in the assay on U251 CNS; 84.3% in the assay with UACC-62 melanoma; 56.2% in the assay with LOX IMVI melanoma. Moreover, the growth with SK-MEL-28 melanoma is 97.9%; with SN12C renal, 81.1%; in the assay on UO-31 renal it was -24.2% (active); in the assay on ACHN renal it was 76.2%; in the assay with CAKI-1 renal it was 16.6%; with A498 renal, 96.9%. For the same compound, the growth with MOLT-4 leukemia was -41.7% (active).

As for `CNc1ccc(Br)cc1-c1n[nH]c(=O)[nH]c1=O`, the growth with HCT-15 colon is 102%; in the assay with HT29 colon, 112%; in the assay on SNB-75 CNS, 77.4%; with U251 CNS, 96.2%; with PC-3 prostate, 99.5%; in the assay with UACC-62 melanoma, 105%. Moreover, the growth in the assay on LOX IMVI melanoma is 98.6%; in the assay with SK-MEL-28 melanoma, 107%; with SN12C renal, 108%; in the assay on UO-31 renal it was 71.3%; with ACHN renal, 94.6%; in the assay on CAKI-1 renal it was 76%. Moreover, the growth with A498 renal is 89.7%; in the assay with CCRF-CEM leukemia, 102%; with MOLT-4 leukemia it was 99.5%.

On to `COc1cc(OCc2cccc(-c3ccc(C(O)c4nccs4)cc3)c2C)cc(OC)c1C=O` (stereo not drawn), for which the growth is 32.3% in the assay with HCT-15 colon; 48.7% in the assay on HT29 colon; 70.4% in the assay with SNB-19 CNS; 60.6% in the assay on U251 CNS; 52.2% in the assay with PC-3 prostate; -78.1% (active) in the assay on SK-MEL-5 melanoma. The growth was -4.45% (active) with UACC-62 melanoma; 48.8% in the assay with LOX IMVI melanoma; 57.3% with SK-MEL-28 melanoma; 60.4% in the assay with SK-MEL-2 melanoma; 43% in the assay with EKVX NSCLC; 61.8% with SN12C renal. The growth was 22.9% with UO-31 renal; 27.7% in the assay on TK-10 renal; 25.2% in the assay on ACHN renal; 2.55% (active) in the assay on CAKI-1 renal; 37.2% in the assay with CCRF-CEM leukemia; 21.2% with MOLT-4 leukemia.

With `Cc1nc(NC(=O)COc2cccc(/C=C3\COc4ccccc4C3=O)c2)sc1C`, the growth was -63.8% (active) in the assay with HCT-15 colon; -100% (active) in the assay with HT29 colon; 54.2% in the assay with SNB-75 CNS; -100% (active) in the assay with U251 CNS; -81.8% (active) with SK-MEL-5 melanoma; -18.9% (active) in the assay with UACC-62 melanoma. The growth in the assay with LOX IMVI melanoma is -94.3% (active); in the assay with SK-MEL-28 melanoma, -61.2% (active); in the assay with SK-MEL-2 melanoma, -77% (active); in the assay with EKVX NSCLC, -23.3% (active); with SN12C renal, -46.1% (active); with UO-31 renal, -80.1% (active). The growth in the assay with TK-10 renal is -74.1% (active); with ACHN renal, -96.9% (active); in the assay on CAKI-1 renal, -94.3% (active); in the assay on A498 renal it was 87.2%; with MOLT-4 leukemia, -36.8% (active).

As to `O=c1nc(NO)[nH]c(=O)n1Cc1ccc(F)cc1`, the growth in the assay on HCT-15 colon was 107%; in the assay with HT29 colon, 105%; in the assay on SNB-75 CNS, 86.1%; with U251 CNS, 98.6%; in the assay on PC-3 prostate, 94.1%; in the assay on UACC-62 melanoma, 108%. Further, the growth with LOX IMVI melanoma is 101%; in the assay on SK-MEL-28 melanoma it was 102%; in the assay with SN12C renal, 107%; with UO-31 renal it was 84.2%; with ACHN renal, 101%; with CAKI-1 renal, 111%. The growth in the assay with A498 renal was 128%; in the assay on CCRF-CEM leukemia, 105%; with MOLT-4 leukemia, 103%.
